Data on 93 molecules can be found in PubChem BioAssay AID504848 (National Center for Advancing Translational Sciences (NCATS), 2011).

In all, about 2,300 compounds went through this assay and about 1,400 (61%) were called active. Another 29% or so got no clear call; they are omitted. The set was probably picked from earlier hits. This is one part of the list. Values without a mark were called inactive. Calls come from the whole dose curve; as a rule, active = well fitted inhibition curve with a large enough effect; inconclusive = small, poorly fitted or top-dose-only effect, or effect the other way; inactive = no such curve, though single readings can be large or run the other way.
% is set by controls: 0 for no effect and ±100 for the full control effect; potency is the fitted concentration of half-maximal effect.

The nature of the experiment: Confirmation screen for delayed death inhibitors of the malarial parasite plastid, 96 hour incubation. Note: nearly all actives have a fitted effect of over 60% in size. The settings on record: P. falciparum luciferase growth in erythrocytes; series mostly up to 28.7 µM; activity change, negative = inhibition: at the top concentration. In outline:
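Two-generation (96 h, 37 C) exposure of P. falciparum carrying an integrated firefly luciferase reporter in erythrocytes, 0.1% parasitemia and 2% hematocrit final, Albumax-supplemented RPMI. Luminescence decrease measures growth inhibition.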
As to `C[C@H]1CN=C2N(CCNC(=O)CCC3CCCCC3)[C@H](Cc3ccc(O)cc3)CN21`, the Potency was 6.31 µM (active). On the same count and under the same terms, to `COc1cc(/C=C/C(=O)NC(=O)c2ccccc2O)ccc1OC(C)=O` belongs 8.91 µM (active). Same read-out and setting: next, `CC1(C)COC(/C=C/c2cccc([N+](=O)[O-])c2)=N1`: 8.91 µM (active); `COc1ccc2c(c1)c(C(=O)N/N=C/c1ccc(OC)c(OC)c1)c(C)n2C`: 8.91 µM (active); `O=C(NC1CCCC1)C(c1ccncc1)N(Cc1ccco1)C(=O)c1ccc(-c2ccccc2)[nH]1` (stereo not drawn): 7.94 µM (active).

For `CSc1ccc(CNC(=O)C(C)n2nc(C)c3c(C)n(-c4ccccc4)nc3c2=O)cc1` (stereo not drawn), the Potency is 11.2 µM (active).

For the molecule `Cc1cc2nsnc2c(S(=O)(=O)N2CCN(C)CC2)c1C`, the “activity change, negative = inhibition” value was 27.1%. In the case of `Cc1nn(-c2ccccc2)c(C)c1NC(=O)COC(=O)[C@@H](NC(=O)c1ccccc1)C(C)C`, the “activity change, negative = inhibition” value is -20.8%. Take `CCCc1c(NC(=O)Nc2ccc(F)cc2)cnn1-c1ccccc1`: the Potency was 11.2 µM (active).

Take `C#Cc1ccc(CN2CCN(CCCc3ccccc3)C(CCO)C2)cc1` (stereo not drawn): the Potency is 7.08 µM (active). Same read-out and setting: next, `COc1ccc(NC(=O)c2c(-c3c(Cl)cccc3Cl)noc2C)c(OC)c1`: 2.24 µM (active). For the molecule `COc1cccc(/C=N/NC(=O)c2nc(-c3ccccc3)cc(-c3ccccc3)n2)c1O`, the Potency is 7.94 µM (active). Same read-out and setting: to `CCOC(=O)c1c(C)[nH]c(C(=O)Nc2cc(OCC)c(N3CCOCC3)cc2OCC)c1C` belongs 2.51 µM (active).

With `Cn1c(=O)oc2cc(S(=O)(=O)NCCC(=O)NCc3ccc(F)cc3)ccc21`, the Potency was 12.6 µM (active). Same read-out and setting: to `Cc1cc(C(C)(C)C)cc(C)c1CCNC(=O)c1c(C)noc1C` belongs 10 µM (active); to `Cn1nnnc1Sc1ncnc2scc(-c3cccs3)c12`, 8.91 µM (active); to `O=C(CSc1nnc(-c2ccco2)o1)N1c2ccccc2CCc2ccccc21`, 7.94 µM (active). As for `C=CCN(CC=C)C(=O)C1CCN(S(=O)(=O)c2ccc(N3CCCC3=O)cc2)CC1`, the Potency was 5.01 µM (active). Same read-out and setting: next, `COc1ccccc1N1CCN(C(=O)c2ccc3[nH]c4c(c3c2)CCCC4)CC1`: 11.2 µM (active); `O=C(NCc1ccccc1)C1=C[C@@H](c2coc3ccccc3c2=O)C[C@@H](OCc2ccc(CO)cc2)O1`: 7.08 µM (active); `CN1/C(=C\C(=O)CSc2cccc[n+]2[O-])C(C)(C)c2ccccc21`: 15.8 µM (active). On the same count and under the same terms, next, `O=C(c1cccc(S(=O)(=O)N2CCc3ccccc32)c1)N1CCN(c2ccccc2)CC1`: 11.2 µM (active); `COc1ccc(/C=C/C(=O)c2ccccc2)cc1Cn1nnc2ccccc21`: 6.31 µM (active); `CC(NC(=O)c1ccc([N+](=O)[O-])o1)C12CC3CC(CC(C3)C1)C2` (stereo not drawn): 6.31 µM (active).

Turning to `CCOCCCNC(=S)N1CCN(c2nc(-c3ccccc3)cs2)CC1`, the Potency is 12.6 µM (active). Take `Cc1c(NC(=S)NC(=O)C(C)(C)C)c(=O)n(-c2ccccc2)n1C`: the “activity change, negative = inhibition” value was 1.52%.

Turning to `CCOc1ccc(/C=C/C(=O)NCCc2ccc(OC)c(OC)c2)cc1`, the Potency was 15.8 µM (active). On the same count and under the same terms, next, `CNC(=S)N(CCc1c(C)[nH]c2ccc(C)cc12)Cc1cc(OC)c(OC)c(OC)c1`: 11.2 µM (active). As to `CCS(=O)(=O)N1Cc2ccccc2CC1C(=O)Nc1cccc(OC)c1` (stereo not drawn), the “activity change, negative = inhibition” value is 11%. As for `COCCN(C(=S)Nc1ccc(OC)c(Cl)c1)C1CCN(C(C)C)CC1`, the Potency was 11.2 µM (active). Still for that read-out and setting: next, `COc1cc([N+](=O)[O-])ccc1NC(=O)Nc1cccnc1`: 10 µM (active). The same measure, in the same setting: next, `COc1cccc(NC(=O)CN2C(=O)NC3(CCCc4ccccc43)C2=O)c1` (stereo not drawn): 3.98 µM (active). On to `Cc1c(/C=N/NC(=O)c2cccs2)c2ccccc2n1Cc1ccccc1Cl`, for which the Potency was 3.16 µM (active). The same measure, in the same setting: next, `N#Cc1cccc(NC(=O)Cn2c3[n+](c4ccc(C(F)(F)F)cc42)CCCCC3)c1`: 0.251 µM (active). The same measure, in the same setting: to `CCn1c2ccccc2c2cc(/C=N/n3cn[nH]c3=S)ccc21` belongs 6.31 µM (active). `COc1ccc(CC(=O)NCC2CCCN(Cc3ccc(F)c(OC)c3)C2)cc1` (stereo not drawn): the Potency was 7.08 µM (active).

Regarding `CCOC(=O)C[n+]1c(C)ccc2c1CCC2`, the Potency is 12.6 µM (active). Still for that read-out and setting: to `CSC1=NC(C)(C)C=C(/C=C/c2ccc(Cl)cc2)N1` belongs 4.47 µM (active). For `COc1cc2c(cc1OC)[C@@H](NC(=O)C(C)C)[C@H](OCc1ccccc1)C2`, the “activity change, negative = inhibition” value is -82.6%.

Regarding `COc1ccccc1N1CCN(C2CCCN(Cc3ccc(Cl)cc3)C2)CC1` (stereo not drawn), the Potency is 2.51 µM (active). Turning to `CCOCCCn1c(C)nc2c(c1=O)c1nc3ccccc3nc1n2CCC1=CCCCC1`, the Potency was 3.16 µM (active). Turning to `Cc1cc(C(C)(C)C)cc(C)c1CCNC(=O)c1ccc[n+]([O-])c1`, the Potency was 12.6 µM (active).

Consider `CCc1nc(SCC(=O)Nc2ccc(N(C)C)cc2)n[nH]1`, for which the Potency was 2.82 µM (active). With `CCCCCCn1c(=O)[nH]c2nc3cc(N)ccc3nc2c1=O`, the Potency is 14.1 µM (active). With `CN(c1ccccc1)S(=O)(=O)c1cc(C(=O)N2CCN(c3ncccn3)CC2)ccc1Cl`, the Potency was 8.91 µM (active). Same read-out and setting: to `CCc1ccc(OCCNC(=O)c2ccco2)cc1` belongs 12.6 µM (active); to `CC[C@H]1OC(=O)[C@H](C)[C@@H](O[C@H]2C[C@@](C)(OC)[C@@H](O)[C@H](C)O2)[C@H](C)[C@@H](O[C@@H]2O[C@H](C)C[C@H](N(C)C)[C@H]2O)[C@](C)(O)C[C@@H](C)CN(C)[C@H](C)[C@@H](O)[C@]1(C)O`, 0.631 µM (active).

As to `CCOC(=O)CSc1nnc(CNc2nc(-c3ccccc3)cs2)n1C`, the Potency is 10 µM (active). The same measure, in the same setting: next, `Cc1ccc(S(=O)(=O)N(CC(=O)NCc2ccco2)c2ccccc2C)cc1`: 11.2 µM (active).

In the case of `Cc1ccccc1OCC(=O)NCCC1=CCCCC1`, the “activity change, negative = inhibition” value is -19.1%.

On to `CC(C)C[C@H](NC(=O)c1[nH]cnc1C(=O)N[C@@H](Cc1ccccc1)C(=O)OC(C)(C)C)C(=O)OC(C)(C)C`, for which the Potency was 6.31 µM (active). Take `Nc1cccc2c1C(=O)N(C(=O)/C=C/c1ccc(F)cc1)C2=O`: the “activity change, negative = inhibition” value is 9.14%. With `Cc1cc(OCC(=O)N2CCCC2)cc(C)c1Cl`, the “activity change, negative = inhibition” value was -3.62%.

Consider `COc1ccc(C)cc1S(=O)(=O)N1CCN(S(=O)(=O)c2cc(C(=O)O)ccc2C)CC1`, for which the Potency is 8.91 µM (active). On to `CCOc1ccccc1CN1CCN(Cc2ccc3cccc(OC)c3n2)CC1CCO` (stereo not drawn), for which the Potency is 12.6 µM (active). For `S=C(NCc1ccncc1)Nc1ccc(Br)cc1Cl`, the Potency is 12.6 µM (active). Turning to `CCCCCCC1C(C#N)=C(N)OC2=C1C(=O)CCC2` (stereo not drawn), the “activity change, negative = inhibition” value is 13.7%. Turning to `CC(C)[C@H](NC(=O)N1CCn2c1nc1ccccc12)C(=O)N[C@H](C(=O)O)c1ccccc1`, the “activity change, negative = inhibition” value is -11.3%.

In the case of `CCCCNC(=O)c1onc(CSc2cc(C)ccc2C)c1C(=O)O`, the “activity change, negative = inhibition” value is -0.286%.

Consider `C[n+]1ccn(CC(=O)c2ccc(Cl)cc2)c1`, for which the Potency was 14.1 µM (active). Regarding `COc1ccc(C(=O)NC2CC2)cc1OC1CCN(C/C=C/c2ccccc2)CC1`, the Potency was 2.24 µM (active).

As for `CCc1ccc(/C=N/n2c(C)cc(C)c(C#N)c2=O)cc1`, the Potency was 6.31 µM (active). For `CC(C)(C)C(=O)/C(=C\c1cccc([N+](=O)[O-])c1)n1cncn1`, the Potency is 10 µM (active).

Regarding `CCn1cc(C(=O)O)c(=O)c2cc(F)c(N/N=C/c3ccccc3)cc21`, the Potency is 10 µM (active). `Cc1nn(C(C)C(=O)NCCCc2ccccc2)c(=O)c2nn(-c3ccccc3)c(C)c12` (stereo not drawn): the Potency is 12.6 µM (active).

In the case of `CC1CCCN(c2ccc(F)cc2N)C1` (stereo not drawn), the Potency was 8.91 µM (active). On to `Cc1cc(C)cc(NC(=O)C2C3C=CC4(O3)C2C(=O)N(CCCN2CCCC2)C4C(=O)NC2CCCC(C)C2C)c1` (stereo not drawn), for which the Potency is 12.6 µM (active). Turning to `COc1cccc2sc(Nc3nnc(-c4ccc(F)cc4)o3)nc12`, the Potency was 7.08 µM (active). For `COc1ccc(C#Cc2ccc3c(=O)c4ccccc4n(C)c3c2)cc1`, the Potency was 10 µM (active). On the same count and under the same terms, to `CCCCN(C)CCNC(=O)c1cc2c(=O)[nH]c3ccccc3c2n1C` belongs 12.6 µM (active); to `O=C(CSc1nnc(COc2ccccc2)n1-c1ccccc1)c1cccs1`, 11.2 µM (active); to `CN1C(=O)C(C)(C)c2cc(S(=O)(=O)NCC3CCC(C(=O)NCc4ccc(F)cc4)CC3)ccc21` (stereo not drawn), 11.2 µM (active). `CCCN1CCc2c(sc3nc(SCC)n(-c4ccc(OC)cc4)c(=O)c23)C1`: the Potency is 0.316 µM (active). On to `COc1ccc(Nc2nnc(-c3ccccc3)c3ccccc23)cc1C(=O)N1CCCCC1`, for which the Potency was 2.82 µM (active). Still for that read-out and setting: to `O=C(c1ccsc1)N1CCCC(N2CCN(c3cccc(C(F)(F)F)c3)CC2)C1` (stereo not drawn) belongs 12.6 µM (active); to `COc1ccc2c(c1OC)C(=O)N1N=C(c3ccccc3)CC21` (stereo not drawn), 2.24 µM (active); to `Cc1ccc(/C=C/C(=O)NC(C)c2ccccc2)cc1` (stereo not drawn), 11.2 µM (active). The same measure, in the same setting: to `CC(C)(C)n1nnnc1C(c1ccc2ncccc2c1)N1CCSCC1` (stereo not drawn) belongs 11.2 µM (active); to `Cc1nnc(N2CCCC(C(=O)NCc3cccc(F)c3)C2)c2nn(-c3ccccc3)c(C)c12` (stereo not drawn), 12.6 µM (active). Same read-out and setting: next, `Cn1c(=O)n(C)c2cc(NC(=O)CCl)ccc21`: 2 µM (active); `COc1ccccc1NS(=O)(=O)c1ccc2oc(SCc3ccc(C#N)cc3)nc2c1`: 12.6 µM (active); `OC(c1ccccc1)(c1ccccc1)C1CCN(C(=S)NCCc2ccccc2)CC1`: 5.01 µM (active). With `O=C(Nc1ccc(F)cc1F)c1ccc2c(c1)[nH]c(=O)n2Cc1ccc(F)cc1`, the Potency was 14.1 µM (active). As for `COc1cc2cc(CN(Cc3cccs3)C(=S)Nc3ccc(C)cc3)c(=O)[nH]c2cc1OC`, the Potency is 10 µM (active). Take `CC(C)(C)OC(=O)NCCCCCNC(=O)c1[nH]cnc1C(=O)Nc1nccs1`: the Potency is 7.08 µM (active). The same measure, in the same setting: to `COc1ccc(-n2c(C)cc(C(=O)Cn3c(NCCO)nc4ccccc43)c2C)cc1` belongs 10 µM (active); to `CCS(=O)(=O)c1nc(S(=O)(=O)c2ccc(C)cc2)c(N2CCC3(CC2)OCCO3)s1`, 10 µM (active). Same read-out and setting: next, `CCCCn1c(=O)[nH]c(=O)c2c1nc(Cn1ncc(Cl)c(Cl)c1=O)n2CCC`: 10 µM (active). Same read-out and setting: to `CCN(CC)S(=O)(=O)c1ccc(C2=NOC3(C2)N(C)c2ccccc2C3(C)C)cc1` (stereo not drawn) belongs 12.6 µM (active).

Turning to `Cc1c(CCO)sc[n+]1CC(=O)OCCC12CC3CC(CC(C3)C1)C2`, the Potency is 3.16 µM (active).

`CCc1ccc(-c2cn(C3CCCCC3)c(=S)[nH]2)cc1`: the Potency is 6.31 µM (active). Still for that read-out and setting: next, `CC(C)(C)c1ccc(C(=O)Nc2sc3c(c2C(=O)O)CCC3)cc1`: 10 µM (active); `COCCN(C(=O)CCCC(=O)Nc1ccccn1)C(C(=O)NC1CCCCC1)c1ccc(C)cc1` (stereo not drawn): 10 µM (active).
